{"source": "PubChem BioAssay (Tox21)", "key": {"[1]": {"assay": "Nuclear factor erythroid 2-related factor 2/antioxidant responsive element (Nrf2/ARE) small molecule agonists: qHTS cell viability counter screen in human keratinocytes (AID 1919968; active means well fitted curve in the direction sought with a large enough effect in the repeat runs; an effect the other way counts as inactive or inconclusive; further: nearly all actives have a fitted effect of over 55% in size; further: potency means the concentration at half of the fitted maximal effect)", "how_it_was_run": "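HaCaT ARE reporter line, 1,500 cells/well; 5 h settle, 37 C/5% CO2; cpd in DMSO pinned; 23 h exposure; CellTiter-Fluor, 1 h; fluorescence.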"}, "[2]": {"assay": "Nuclear factor erythroid 2-related factor 2/antioxidant responsive element (Nrf2/ARE) small molecule agonists: luciferase reporter gene qHTS assay in human keratinocytes (AID 1919969); further: nearly all actives have a fitted effect of over 35% in size; further: potency means the concentration at half of the fitted maximal effect"}, "[3]": {"target": "Gonadotropin-releasing hormone receptor (Homo sapiens) (UniProt P30968)", "sequence (P30968 whole entry, looked up)": "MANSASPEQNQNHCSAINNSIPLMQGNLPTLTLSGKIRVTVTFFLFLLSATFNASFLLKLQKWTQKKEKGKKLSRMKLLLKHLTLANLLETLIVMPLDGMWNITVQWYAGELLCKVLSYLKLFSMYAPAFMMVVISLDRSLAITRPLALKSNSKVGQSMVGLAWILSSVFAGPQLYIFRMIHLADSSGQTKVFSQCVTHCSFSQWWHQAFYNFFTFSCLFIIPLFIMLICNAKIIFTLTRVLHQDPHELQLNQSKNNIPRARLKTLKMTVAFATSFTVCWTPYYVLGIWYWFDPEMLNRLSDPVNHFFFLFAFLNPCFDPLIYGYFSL", "assay": "Human gonadotropin-releasing hormone receptor (GnRHR) small molecule agonists, calcium flux assay in GnRHR-HEK293 cells (AID 1920063); further: nearly all actives have a fitted effect of over 35% in size; further: potency means the concentration at half of the fitted maximal effect", "how_it_was_run": "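GnRHR-HEK293, 1500 cells/well, 18 h 37 C/5% CO2; Ca dye 1 h 37 C; cpd pinned (DMSO), agonist mode; kinetic FL 480/540, 3 min, 1 s reads; 15 conc, n=3.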"}, "[4]": {"target": "KiSS-1 receptor (Homo sapiens) (UniProt Q969F8)", "sequence (Q969F8 whole entry, looked up)": "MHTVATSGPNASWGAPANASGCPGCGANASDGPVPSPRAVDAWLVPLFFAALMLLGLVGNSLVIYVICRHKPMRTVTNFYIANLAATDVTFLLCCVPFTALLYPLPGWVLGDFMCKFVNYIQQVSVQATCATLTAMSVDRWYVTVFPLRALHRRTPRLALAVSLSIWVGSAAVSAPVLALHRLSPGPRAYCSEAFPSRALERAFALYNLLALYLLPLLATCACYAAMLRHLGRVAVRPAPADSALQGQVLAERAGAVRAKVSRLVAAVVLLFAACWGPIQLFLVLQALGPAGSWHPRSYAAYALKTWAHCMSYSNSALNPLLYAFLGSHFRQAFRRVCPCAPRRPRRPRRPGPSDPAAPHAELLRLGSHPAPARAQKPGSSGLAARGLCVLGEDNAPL", "assay": "Human kisspeptin (KISS1R) small molecule agonists, calcium flux assay in KISS1R-HEK293 cells (AID 1920064; active means well fitted curve in the direction sought with a large enough effect in the repeat runs; an effect the other way counts as inactive or inconclusive; further: potency means the concentration at half of the fitted maximal effect)", "how_it_was_run": "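Stable human KISS1R HEK293 line; 18 h plating, 37 C/5% CO2; calcium dye 1 h 37 C; compound pin transfer; kinetic fluorescence Ex/Em 480/540, 3 min.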"}, "[5]": {"assay": "G protein-coupled receptor (GPCR) small molecule agonists, calcium flux assay: HEK293 wild type cell line counter screen (AID 1920065); further: potency means the concentration at half of the fitted maximal effect", "how_it_was_run": "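Kinetic fluorescence at Ex/Em 480/540, recorded every second over 3 min, served as the read-out after compound addition. Each compound was tested at 15 concentrations in triplicate on cells pre-loaded with calcium dye for 1 h.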"}, "[6]": {"assay": "p53 small molecule agonists, cell-based qHTS assay with human liver microsomes (AID 1963577)", "how_it_was_run": "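In this qHTS, p53 response-element beta-lactamase cells receive test compound together with a microsome/NADPH activating system (0.5 mg/mL final each) and are incubated 16 h at 37 C before LiveBLAzer fluorescence detection.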"}, "[7]": {"assay": "p53 small molecule agonists, cell-based qHTS assay with rat liver microsomes (AID 1963578)", "how_it_was_run": "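Agonist mode in p53RE-bla reporter cells, with compounds co-incubated 16 h at 37 C alongside 0.5 mg/mL rat liver microsomes and 0.5 mg/mL NADPH (final), followed by a 2 h LiveBLAzer detection step.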"}, "[8]": {"assay": "p53 small molecule agonists, cell-based qHTS assay with human liver microsomes: qHTS cell viability counter screen (AID 1963579); further: nearly all actives have a fitted effect of over 45% in size; further: potency means the concentration at half of the fitted maximal effect", "how_it_was_run": "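Metabolically activated exposure: compounds, human liver microsomes and NADPH (0.5 mg/mL final apiece) were added to p53RE-bla cells seeded 5 h earlier, left 16 h at 37 C, and then assessed for viability by CellTiter-Glo luminescence.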"}, "[9]": {"assay": "p53 small molecule agonists, cell-based qHTS assay with rat liver microsomes: qHTS cell viability counter screen (AID 1963580); further: nearly all actives have a fitted effect of over 45% in size; further: potency means the concentration at half of the fitted maximal effect", "how_it_was_run": "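In HCT-116 cells carrying a p53 response element-bla reporter, compounds were metabolically activated in situ by rat liver microsomes with NADPH over 16 h. Cell ATP content then served as the cytotoxicity measure.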"}, "[10]": {"assay": "p53 small molecule agonists, cell-based qHTS assay (AID 1963582; active means well fitted activation curve with a large enough effect in the signal ratio in the repeat runs, not every such curve was filed as active; the % refers to the signal ratio)", "how_it_was_run": "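Reporter line: p53RE-bla. Pre-incubation 5 h, 37 C, 5% CO2; compound (DMSO, pin tool) 16 h, 37 C; B/G FRET substrate 2 h RT; fluorescence intensity read.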"}, "[11]": {"target": "5-hydroxytryptamine receptor 2A (Homo sapiens) (UniProt P28223)", "sequence (P28223 whole entry, looked up)": "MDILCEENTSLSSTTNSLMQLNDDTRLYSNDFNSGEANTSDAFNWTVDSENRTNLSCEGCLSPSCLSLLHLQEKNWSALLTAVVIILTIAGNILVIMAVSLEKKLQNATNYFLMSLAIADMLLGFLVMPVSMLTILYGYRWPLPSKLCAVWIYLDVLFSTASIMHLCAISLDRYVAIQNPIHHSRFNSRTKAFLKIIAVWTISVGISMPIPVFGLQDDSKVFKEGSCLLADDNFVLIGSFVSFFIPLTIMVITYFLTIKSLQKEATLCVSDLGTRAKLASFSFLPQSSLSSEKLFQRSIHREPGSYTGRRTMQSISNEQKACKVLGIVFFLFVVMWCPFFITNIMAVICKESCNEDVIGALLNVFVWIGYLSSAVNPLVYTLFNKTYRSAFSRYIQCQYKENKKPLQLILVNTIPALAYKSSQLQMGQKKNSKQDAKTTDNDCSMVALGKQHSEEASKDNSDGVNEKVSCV", "assay": "5-hydroxytryptamine receptor 2A (HTR2A) small molecule antagonists, cell-based qHTS assay (AID 1963586); further: nearly all actives have a fitted effect of over 45% in size; further: potency means the concentration at half of the fitted maximal effect", "how_it_was_run": "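Antagonist-mode intracellular calcium assay: DOI (4 nM) added after 5 min compound pre-incubation at room temperature to dye-loaded HTR2A-CHO cells. Fluorescence followed for 3 min, sampled every second.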"}, "[12]": {"target": "Muscarinic acetylcholine receptor M1 (Homo sapiens) (UniProt P11229)", "sequence (P11229 whole entry, looked up)": "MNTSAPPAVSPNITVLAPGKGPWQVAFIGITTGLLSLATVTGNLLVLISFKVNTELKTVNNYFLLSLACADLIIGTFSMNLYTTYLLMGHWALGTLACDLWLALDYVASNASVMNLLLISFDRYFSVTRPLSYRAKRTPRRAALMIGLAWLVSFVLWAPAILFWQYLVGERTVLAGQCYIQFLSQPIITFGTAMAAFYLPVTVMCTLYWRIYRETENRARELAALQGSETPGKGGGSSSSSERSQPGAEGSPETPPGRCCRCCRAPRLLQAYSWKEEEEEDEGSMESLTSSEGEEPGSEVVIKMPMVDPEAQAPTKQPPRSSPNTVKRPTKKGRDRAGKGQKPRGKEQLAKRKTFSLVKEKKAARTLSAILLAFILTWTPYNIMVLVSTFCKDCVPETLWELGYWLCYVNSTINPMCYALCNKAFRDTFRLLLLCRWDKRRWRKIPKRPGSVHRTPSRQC", "assay": "Cholinergic receptor muscarinic 1 (CHRM1) small molecule antagonists, cell-based qHTS assay (AID 1963588); further: nearly all actives have a fitted effect of over 40% in size", "how_it_was_run": "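CHRM1-CHO calcium-flux assay, antagonist mode. Cells were seeded 18 h, dye-loaded 1 h at 37 C and given compound for 5 min at RT, then acetylcholine was added at 50nM. FDSS fluorescence was read 3 min; 15 concentrations, three runs.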"}, "[13]": {"target": "Muscarinic acetylcholine receptor M1 (Homo sapiens) (UniProt P11229)", "assay": "Cholinergic receptor muscarinic 1 (CHRM1) small molecule agonists, cell-based qHTS assay (AID 1963589); further: nearly all actives have a fitted effect of over 35% in size; further: potency means the concentration at half of the fitted maximal effect", "how_it_was_run": "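Human M1 in stable CHO line; 18 h plating, 1 h dye load 37 C; cpd added (agonist mode); Ca2+ fluorescence kinetic read, 1 s intervals; 15 conc, 3 runs.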"}, "[14]": {"assay": "cAMP Responsive Elements (CRE) small molecule agonists, cell-based qHTS assay (AID 1963590)", "how_it_was_run": "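HEK 293T CRE-bla, 2,000 cells/well, 18 h preincubation 37 C/5% CO2; cpds (DMSO) pinned, 3 h; LiveBLAzer B/G FRET substrate, 2 h RT.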"}, "[15]": {"assay": "cAMP Responsive Elements (CRE) small molecule antagonists, cell-based qHTS assay (AID 1963591; active means well fitted inhibition curve with a large enough effect in the signal ratio in the repeat runs, not every such curve was filed as active; the % refers to the signal ratio)", "how_it_was_run": "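Beta-lactamase reporter read by FRET substrate (LiveBLAzer B/G) after 2 h at room temperature. CRE-bla HEK293T cells had received compound plus 0.25 uM (final) NKH477 for 3 h at 37 °C.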"}, "[16]": {"target": "Beta-2 adrenergic receptor (Homo sapiens) (UniProt P07550)", "sequence (P07550 whole entry, looked up)": "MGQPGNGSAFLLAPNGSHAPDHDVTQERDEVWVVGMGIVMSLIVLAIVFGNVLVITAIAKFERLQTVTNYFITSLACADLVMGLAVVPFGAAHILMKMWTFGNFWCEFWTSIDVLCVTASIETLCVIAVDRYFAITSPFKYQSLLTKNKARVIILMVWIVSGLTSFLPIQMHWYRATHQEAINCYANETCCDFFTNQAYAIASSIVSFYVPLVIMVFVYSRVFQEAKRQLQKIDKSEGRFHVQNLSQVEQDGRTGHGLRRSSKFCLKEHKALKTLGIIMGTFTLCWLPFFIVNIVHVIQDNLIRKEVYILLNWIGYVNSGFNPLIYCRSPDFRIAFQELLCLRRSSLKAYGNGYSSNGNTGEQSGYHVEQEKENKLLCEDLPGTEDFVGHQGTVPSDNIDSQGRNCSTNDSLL", "assay": "Adrenergic beta2 receptor (ADRB2) small molecule antagonists, cell-based qHTS assay (AID 1963592); further: nearly all actives have a fitted effect of over 50% in size; further: potency means the concentration at half of the fitted maximal effect; on activity change, negative = inhibition: series mostly up to about 92 µM", "how_it_was_run": "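Cells (CHO, stable ADRB2 overexpression) incubated 18-20hr at 37C; compounds added from DMSO; agonist mix (1nM isoproterenol, 100uM IBMX, 25uM Ro-20-1724) added; 0.5hr RT; d2-cAMP and anti-cAMP-cryptate added; 1hr RT; 665/615 nm read.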"}, "[17]": {"target": "D(2) dopamine receptor (Homo sapiens) (UniProt P14416)", "sequence (P14416 whole entry, looked up)": "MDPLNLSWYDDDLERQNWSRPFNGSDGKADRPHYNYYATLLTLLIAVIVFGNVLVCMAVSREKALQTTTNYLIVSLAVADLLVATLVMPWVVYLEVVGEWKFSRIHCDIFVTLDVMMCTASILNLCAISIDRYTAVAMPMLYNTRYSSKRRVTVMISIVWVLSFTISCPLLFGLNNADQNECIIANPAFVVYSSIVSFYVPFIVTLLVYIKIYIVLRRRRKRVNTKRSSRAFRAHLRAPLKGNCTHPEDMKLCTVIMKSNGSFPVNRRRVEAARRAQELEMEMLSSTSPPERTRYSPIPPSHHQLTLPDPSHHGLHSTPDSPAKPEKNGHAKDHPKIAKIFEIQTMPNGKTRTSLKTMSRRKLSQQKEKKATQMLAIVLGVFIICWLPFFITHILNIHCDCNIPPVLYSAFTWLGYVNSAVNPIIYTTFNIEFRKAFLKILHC", "assay": "Dopamine D2 receptor (DRD2) small molecule agonists, cell-based qHTS assay (AID 1963594); further: nearly all actives have a fitted effect of over 35% in size", "how_it_was_run": "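HEK293 cells stably expressing DRD2 were cultured 24 h at 37 C, then given Ro20-1724 (0.1 mM final) and compounds for 10 min at room temperature. NKH477 (200nM) was then added for 30 min. cAMP was read by HTRF.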"}, "[18]": {"target": "D(2) dopamine receptor (Homo sapiens) (UniProt P14416)", "assay": "Dopamine D2 receptor (DRD2) small molecule antagonists, cell-based qHTS assay (AID 1963595; active means well fitted inhibition curve with a large enough effect in the signal ratio in the repeat runs, with a control signal flat; the % refers to the signal ratio; further: potency means the concentration at half of the fitted maximal effect)", "how_it_was_run": "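Cells were plated and grown for 24 h at 37 °C. Ro20-1724 (0.1 mM final) went in first, then compound for 10 min. NKH477 (200 nM) with quinpirole (12 nM) followed for 30 min at RT, then HTRF detection reagents for 1 h.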"}, "[19]": {"assay": "p53 small molecule agonists, cell-based qHTS assay: qHTS cell viability counter screen (AID 1963581); further: potency means the concentration at half of the fitted maximal effect; nearly all actives have a fitted effect of over 45% in size", "how_it_was_run": "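HCT-116 p53RE-bla cells, 4,000/well, plated 5 h before compound pin transfer; 16 h at 37 C; bla substrate 2 h RT; then CellTiter-Glo, 30 min RT, luminescence.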"}, "[20]": {"target": "5-hydroxytryptamine receptor 2A (Homo sapiens) (UniProt P28223)", "assay": "5-hydroxytryptamine receptor 2A (HTR2A) small molecule agonists, cell-based qHTS assay (AID 1963587); further: nearly all actives have a fitted effect of over 30% in size; further: potency means the concentration at half of the fitted maximal effect", "how_it_was_run": "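HTR2A-CHO cells, plated 18 h at 37 C/5% CO2, dye-loaded 1 h at 37 C; compounds in DMSO added by pin tool (agonist mode). Intracellular calcium flux read as kinetic fluorescence on FDSS over 2 min at 1 s intervals.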"}}, "note": "A number with no mark means an inactive call. Inconclusive results are not listed. A call without a number means that no potency is given here. Activity calls are given as the source filed them. Unless noted, the call rests on the fitted dose curve.", "data": [{"smiles": "CC(=O)OCC1=C(C(=O)O)N2C(=O)[C@@H](N)[C@H]2SC1", "values": [{"measurement": "activity change, negative = cytotoxicity", "setting": "[1]", "result": "3.02% [at 19 µM]"}, {"measurement": "activity, positive = activation", "setting": "[2]", "result": "-4.57% [at 19 µM]"}, {"measurement": "activity change", "setting": "[3]", "result": "-1.33% [at 11.8 µM, active compounds read high]"}, {"measurement": "activation", "setting": "[4]", "result": "-0.221% [at 15.8 µM]"}, {"measurement": "activation", "setting": "[5]", "result": "1.18% [at 11.8 µM]"}, {"measurement": "activation", "setting": "[6]", "result": "8.26% [at 13.5 µM]"}, {"measurement": "activation", "setting": "[7]", "result": "0.252% [at 13.6 µM]"}, {"measurement": "activity change, negative = cytotoxicity", "setting": "[8]", "result": "-9.53% [at 13.5 µM]"}, {"measurement": "activity change, negative = cytotoxicity", "setting": "[9]", "result": "0.524% [at 13.5 µM]"}, {"measurement": "activation", "setting": "[10]", "result": "1.4% [at 13.5 µM]"}, {"measurement": "activity, negative = inhibition", "setting": "[11]", "result": "10.6% [at 12.7 µM]"}, {"measurement": "activity, negative = inhibition", "setting": "[12]", "result": "7.63% [at 12.6 µM]"}, {"measurement": "activation", "setting": "[13]", "result": "0.141% [at 15.8 µM]"}, {"measurement": "activation", "setting": "[14]", "result": "-2.32% [at 19 µM]"}, {"measurement": "activity change, negative = inhibition", "setting": "[15]", "result": "-7.18% [at 18.9 µM]"}, {"measurement": "activity change, negative = inhibition", "setting": "[16]", "result": "-0.292% [at 19 µM]"}, {"measurement": "activation", "setting": "[17]", "result": "5.76% [at 19 µM]"}, {"measurement": "activity change, negative = inhibition", "setting": "[18]", "result": "7.52% [at 18.9 µM]"}]}, {"smiles": "C=C(C)C(=O)[O][Sn]([CH2]CCC)([CH2]CCC)[CH2]CCC", "values": [{"measurement": "Potency", "setting": "[1]", "result": "306 nM (active)"}, {"measurement": "Potency", "setting": "[2]", "result": "0.433 µM (active)"}, {"measurement": "Potency", "setting": "[3]", "result": "15.5 µM (active)"}, {"measurement": "Potency", "setting": "[4]", "result": "11 µM (active)"}, {"measurement": "Potency", "setting": "[5]", "result": "34.7 µM (active)"}, {"measurement": "Potency", "setting": "[6]", "result": "inactive"}, {"measurement": "Potency", "setting": "[7]", "result": "inactive"}, {"measurement": "Potency", "setting": "[8]", "result": "14.5 µM (active)"}, {"measurement": "Potency", "setting": "[9]", "result": "3.24 µM (active)"}, {"measurement": "Potency", "setting": "[19]", "result": "3.63 µM (active)"}, {"measurement": "Potency", "setting": "[11]", "result": "1.88 µM (active)"}, {"measurement": "Potency", "setting": "[20]", "result": "9.77 µM (active)"}, {"measurement": "Potency", "setting": "[13]", "result": "9.77 µM (active)"}, {"measurement": "Potency", "setting": "[16]", "result": "1.09 µM (active)"}]}, {"smiles": "CC(CCc1ccccc1)NC(C)C(O)c1ccc(O)cc1", "note": "(stereo unspecified)", "values": [{"measurement": "Potency", "setting": "[1]", "result": "inactive"}, {"measurement": "Potency", "setting": "[2]", "result": "inactive"}, {"measurement": "Potency", "setting": "[3]", "result": "inactive"}, {"measurement": "Potency", "setting": "[4]", "result": "inactive"}, {"measurement": "Potency", "setting": "[5]", "result": "inactive"}, {"measurement": "Potency", "setting": "[6]", "result": "inactive"}, {"measurement": "Potency", "setting": "[7]", "result": "inactive"}, {"measurement": "Potency", "setting": "[8]", "result": "inactive"}, {"measurement": "Potency", "setting": "[9]", "result": "inactive"}, {"measurement": "Potency", "setting": "[10]", "result": "inactive"}, {"measurement": "Potency", "setting": "[11]", "result": "inactive"}, {"measurement": "Potency", "setting": "[20]", "result": "inactive"}, {"measurement": "Potency", "setting": "[12]", "result": "inactive"}, {"measurement": "Potency", "setting": "[13]", "result": "inactive"}, {"measurement": "Potency", "setting": "[14]", "result": "inactive"}, {"measurement": "Potency", "setting": "[16]", "result": "inactive"}, {"measurement": "Potency", "setting": "[18]", "result": "16.8 µM (active)"}]}, {"smiles": "CSSC", "values": [{"measurement": "Potency", "setting": "[1]", "result": "inactive"}, {"measurement": "Potency", "setting": "[2]", "result": "31 µM (active)"}, {"measurement": "Potency", "setting": "[3]", "result": "inactive"}, {"measurement": "Potency", "setting": "[4]", "result": "inactive"}, {"measurement": "Potency", "setting": "[5]", "result": "inactive"}, {"measurement": "Potency", "setting": "[6]", "result": "inactive"}, {"measurement": "Potency", "setting": "[7]", "result": "inactive"}, {"measurement": "Potency", "setting": "[8]", "result": "inactive"}, {"measurement": "Potency", "setting": "[9]", "result": "inactive"}, {"measurement": "Potency", "setting": "[10]", "result": "inactive"}, {"measurement": "Potency", "setting": "[11]", "result": "inactive"}, {"measurement": "Potency", "setting": "[20]", "result": "inactive"}, {"measurement": "Potency", "setting": "[13]", "result": "inactive"}, {"measurement": "Potency", "setting": "[15]", "result": "inactive"}, {"measurement": "Potency", "setting": "[16]", "result": "inactive"}, {"measurement": "Potency", "setting": "[17]", "result": "inactive"}, {"measurement": "Potency", "setting": "[18]", "result": "inactive"}]}]}
